The whole screen tested about 320,000 compounds, of which about 22,000 (6.9%) were called active. Where a call stands in place of a potency, no number is given. Roughly 27% stayed inconclusive and do not appear here. Calls come from the whole dose curve; as a rule, active = well fitted inhibition curve with a large enough effect; inconclusive = small, poorly fitted or top-dose-only effect, or another doubt; inactive = no such curve, though single readings can be large or run the other way. The full list was thinned out, with actives kept by preference.
Experiment: Primary qHTS for delayed death inhibitors of the malarial parasite plastid, 96 hour incubation
Details: P. falciparum luciferase reporter growth; series mostly up to 28.7 µM
How it was run: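 Readout is luminescence from an integrated firefly luciferase in P. falciparum. Red cells, 2% hematocrit and 0.05% parasitemia final, were cultured with compound through two parasite generations (96 hours) at 37 C, 5% CO2.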
Potency is the fitted concentration of half-maximal effect.

Structure (SMILES)	Potency	activity change, negative = inhibition
CC1C(=O)NC(=O)C1c1ccccc1 (stereo not given)	inactive	
CN(CC(=O)NCCc1ccccn1)S(=O)(=O)c1ccc(Cl)cc1	inactive	
O=C(NC1CCN(S(=O)(=O)c2ccc(F)cc2)CC1)c1ccccc1	inactive	
CCOc1ccccc1NC(=O)C1CCCN(S(=O)(=O)c2ccccc2)C1 (stereo not given)	inactive	
CN(C)C(=O)N=NC(=O)N(C)C	inactive	
CCCC(C(=O)NCc1ccco1)N(C(=O)CNS(=O)(=O)c1ccccc1)C1CCCC1 (stereo not given)	10.4 µM (active)	
CN(C)c1ccc(/C=C/C(=O)c2ccc(O)cc2)cc1[N+](=O)[O-]	inactive	
O=S(=O)(NCCc1ccc(F)cc1)c1cccc2cccnc12	inactive	
Cc1nc(NC(=O)c2cccc(Cl)c2)sc1-c1csc(Nc2cccc(Cl)c2)n1	9.28 µM (active)	
C=CCOc1ccc(/C=C/C(=O)OCC(=O)NCC2CCCO2)cc1 (stereo not given)	inactive	
Cc1ccc2nc(SCC(=O)Nc3cccc4ccccc34)nc(=O)n2c1	inactive	
CC(C)(C)c1ccc(C(CC(=O)O)NS(=O)(=O)Cc2ccccc2)cc1 (stereo not given)	inactive	
CC1CCN(CC(=O)Nc2nccs2)CC1	inactive	
Cn1c(SCC(=O)c2ccccc2)ncc(C(=O)Nc2ccc(F)cc2)c1=O	inactive	
Cc1ccc(C(=O)C[n+]2cc(-c3ccccc3)n3c2CCCCC3)cc1	0.415 µM (active)	
Cc1cc(NC(=O)CSc2nc(=O)cc(N)n2-c2ccc(F)cc2)no1	inactive	
O=C1c2cccc3c([N+](=O)[O-])ccc(c23)C(=O)N1CC1CCCO1 (stereo not given)	10.4 µM (active)	
Cc1c(C(=O)Nc2cccc(Cl)c2)cn2c(nc3ccccc32)c1C#N	2.94 µM (active)	
CCC(C)N(C(=O)CSc1ncnc2c1cnn2-c1ccccc1)C1CCS(=O)(=O)C1 (stereo not given)	inactive	
O=C(O)c1cccc(N=NN2CCCCCC2)c1	inactive	
Cc1cccc(NC(=O)C2CCN(S(=O)(=O)c3cccc4cccnc34)CC2)c1	5.86 µM (active)	
Cc1sc2nc(SCCO)n(-c3ccccc3)c(=O)c2c1C	10.4 µM (active)	

Structure (SMILES)	Potency	activity change, negative = inhibition
COCCOCCn1cnc2ccccc21	inactive	
CCCc1ccc(C(=O)COC(=O)CN2C(=O)NC3(CCCCC3C)C2=O)cc1 (stereo not given)	inactive	
CCOC(CNC(=O)C(=O)NCC(c1ccco1)N1CCN(c2ccc(OC)cc2)CC1)OCC (stereo not given)	inactive	
O=C(c1ccco1)N1CCN(C(=O)C2CC(c3ccc(Cl)c(Cl)c3)=NO2)CC1 (stereo not given)	5.86 µM (active)	
Cc1csc2nc(COC(=O)c3cccc(N(C)C)c3)cc(=O)n12	inactive	
Cc1ccccc1NC(=O)c1cc(S(=O)(=O)Nc2cccc(C(=O)O)c2)ccc1Cl	inactive	
Cc1ccc(NS(=O)(=O)c2ccc(N/N=C/c3ccccc3OCC(=O)O)c([N+](=O)[O-])c2)c(C)c1	9.28 µM (active)	
Cc1ccc(CSCCNC(=O)CN(c2ccc(F)cc2)S(C)(=O)=O)cc1	inactive	
CC(C)CC(=O)c1c[nH]c(C(=O)NCc2ccccc2)c1	inactive	
O=C1[C@@H]2C(Cc3ccc(O)cc3)NC3(C(=O)Nc4ccc(F)cc43)[C@@H]2C(=O)N1c1ccc(F)cc1 (stereo not given in full)		-3.79% [at 5.75 µM] (inactive)
CCCn1nc(C(=O)N2CCCc3ccccc32)c2ccccc2c1=O	inactive	
CCC(C(=O)NC1CCCCC1)N(C(=O)c1snc(C(N)=O)c1N)c1ccc(OC)cc1OC (stereo not given)	inactive	
CCOc1ccc(/C=N\NC(=O)c2c(C)nc3cc(C)ccn23)cc1	inactive	
Cc1ccccc1N1CCN(Cc2nc(Cc3ccccc3F)no2)CC1	inactive	
COc1ccc(C(=O)COC(=O)CNC(=O)c2cccs2)cc1Br	inactive	
CN(CC(=O)NCC(c1ccccc1)N1CCCC1)S(=O)(=O)c1ccc(Cl)cc1 (stereo not given)	8.28 µM (active)	
COc1cccc(-c2nn(C)c3sc(C(=O)N4CCN(c5ccccc5)CC4)cc23)c1	inactive	
c1ccc(COc2nsnc2N2CCOCC2)cc1	inactive	
O=C(NC1C2CC3CC(C2)CC1C3)c1ccc(N2CCNCC2)c([N+](=O)[O-])c1 (stereo not given)	inactive	
CC(C)Oc1ccc(C(=O)NCC(=O)Nc2ccc3c(c2)CCC3)cc1	inactive	
C[C@H](NC(=O)c1nc[nH]c1C(=O)NCC(=O)OC(C)(C)C)C(=O)OCc1ccccc1	inactive	
COc1ccc(CCNC(=O)CCC(=O)NC2CCCCC2)cc1OC	inactive	

Structure (SMILES)	Potency	activity change, negative = inhibition
COc1cc(Cl)c(S(=O)(=O)n2cnc(C)c2)cc1Cl	inactive	
Cc1cc(C)c2c(Cn3ccnc3)cc(=O)oc2c1	inactive	
Brc1ccccc1C1Nc2cccc3cccc(c23)N1	inactive	
Cc1cc(OCCCC(=O)NCCN2C(=O)S/C(=C\c3cccnc3)C2=O)ccc1Cl	11.7 µM (active)	
Cc1cccc(C2=N/C(=C/c3cccs3)C(=O)O2)c1	inactive	
CCn1cc(C(=O)NCC(=O)NC(C)(C)CO)c(=O)c2cc3c(cc21)OCO3	inactive	
COc1ccc(C(C(=O)NC2CCCC2)N(CCCO)C(=O)Cn2nnc(-c3ccc(C)o3)n2)cc1 (stereo not given)	3.7 µM (active)	
CCc1nc2ccc(C(=O)N3CCN(c4cccc(Cl)c4)CC3)cc2nc1CC	7.38 µM (active)	
Cc1ccnc(NS(=O)(=O)c2ccc(NC(=O)c3oc4ccc(F)cc4c3C)cc2)n1	inactive	
COc1ccccc1OCCOc1ccc(/C=C2\C(=N)N3N=C(C)SC3=NC2=O)cc1	inactive	
COC(=O)c1cccc(NC(=O)c2cccc(N3C(=O)CCC3=O)c2)c1	inactive	
Cc1cccn2c(=O)c3cc(C(=O)NCCN4CCOCC4)c(=N)n(Cc4cccnc4)c3nc12	7.38 µM (active)	
COc1ccc(C(CNC(=O)c2ccc(NS(=O)(=O)c3ccc(F)c(C)c3)cc2)N(C)C)cc1 (stereo not given)	inactive	
C[C@@H](O)c1nc2ccccc2n1N	inactive	
COc1ccccc1/C=C/C=N/NC(=O)CN1CCN(Cc2ccccc2)CC1	inactive	
CCOc1ncccc1C(=O)OCC(=O)c1c[nH]c2ccccc12	inactive	
Cc1ccc(OCCC(=O)OCC(=O)N2c3ccccc3NC(=O)C2(C)C)cc1	inactive	
C/C(CCC(=O)OC[C@H]1O[C@H](C#Cc2ccccc2)C=C[C@@H]1Oc1ccc(C)cc1)=N\OC[C@@H](O)[C@H]1O[C@@H]2OC(C)(C)O[C@@H]2[C@H]1O	13.1 µM (active)	
COc1ccc(N(CC(=O)Nc2ccc(F)c(F)c2)S(=O)(=O)c2c(C)[nH]c(=O)[nH]c2=O)cc1	inactive	
Cc1cccc(N2CCN(C(C)C(=O)N3CCc4ccccc43)CC2)c1C (stereo not given)	inactive	
N#CCCN(C(=O)COC(=O)c1ccc(S(=O)(=O)N2CCCCCC2)cc1)c1ccccc1	inactive	

From PubChem BioAssay AID504834 (National Center for Advancing Translational Sciences (NCATS), 2011)
